Our source for the Potency values is PubChem BioAssay (NCATS).

Structures are written as SMILES. Results filed as inconclusive are left out. The source made the active and inactive calls. The call rests on the fitted dose curve; in most records, active means well fitted inhibition curve with a large enough effect; inconclusive means small, poorly fitted or top-dose-only effect; inactive means flat fitted curve, though single readings scatter.

Holding throughout (experiment): qHTS profiling for inhibitors of Plasmodium falciparum proliferation (AID 504749); further: nearly all actives have a fitted effect of over 60% in size
Settings in all cases: P. falciparum in erythrocytes, SYBR Green DNA, 72 h; series mostly up to 28.7 µM
Background: qHTS replaces the single test concentration by a dilution series.

One experiment has as its system CP211. In a few lines: (§1)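 P. falciparum-infected erythrocytes (0.3% parasitemia, 2.5% hematocrit) incubated with compound 72 h at 37 C, 5% CO2. Parasite DNA detected by SYBR Green after lysis, overnight at room temperature; normalised to 0.29 uM artemisinin and DMSO.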
The next experiment deals with CP215. In a few lines:
as §1

The next experiment has as its system CP217. Put shortly: as §1
In the next experiment the test system is CP237. Put shortly:
as §1

The next experiment relates to CP238. Put shortly:
as §1

A further experiment deals with CP247. In a few lines:
as §1

In another experiment the test system is CP250. Put shortly: as §1
The subject of another experiment is CP252. In a few lines: as §1
Another experiment concerns CP256. Put shortly: as §1
For a further experiment, the system named is CP262. Put shortly: as §1
A further experiment concerns CP265. In a few lines:
as §1

The next experiment has as its system CP266. In a few lines: as §1
Another experiment relates to CP268. In a few lines:
as §1

For another experiment, the system named is CP269. Put shortly:
as §1

The subject of a further experiment is CP286. In a few lines:
as §1

For the next experiment, the system named is CP291. In a few lines:
as §1

For the next experiment, the system named is CP297. Put shortly:
as §1

The test system of another experiment is CP305. Put shortly: as §1
Another experiment has as its system CP315. Put shortly:
as §1

For a further experiment, the system named is CP260. In a few lines:
as §1
Potency means the concentration at half of the fitted maximal effect.

Regarding `CC(C)Cn1cnc2c(N)nc3ccccc3c21`, the Potency entry in the experiment on CP211, in the experiment on CP215, with CP217, in the experiment on CP237, in the experiment on CP238 and in the experiment with CP247 was “inactive” in each case. The Potency result with CP250, in the experiment on CP252, in the experiment with CP256, in the experiment with CP262, with CP265 and in the experiment with CP266 was “inactive” each time. For the same compound, the Potency entry in the experiment on CP268, in the experiment on CP269, with CP286, in the experiment with CP291, with CP297 and with CP305 was “inactive” each time. Moreover, the Potency result in the experiment on CP315 was “inactive”.
As for `NCCCC(O)(P(=O)(O)O)P(=O)(O)O`, the Potency result in the experiment on CP211, with CP215, with CP217, in the experiment with CP237, with CP238 and with CP247 was “inactive” in each case. Besides, the Potency entry with CP250, in the experiment on CP252, with CP256, with CP260, in the experiment on CP262 and with CP265 was “inactive” throughout. Further, the Potency entry in the experiment on CP268, in the experiment with CP269, in the experiment with CP286, with CP291, in the experiment on CP297 and in the experiment on CP305 was “inactive” throughout. For the same compound, the Potency entry in the experiment on CP315 was “inactive”.
`Cc1noc(NS(=O)(=O)c2ccc(N)cc2)c1C`: the Potency entry in the experiment on CP211, in the experiment on CP215, in the experiment on CP217, in the experiment on CP237, with CP238 and with CP247 was “inactive” throughout. In addition, the Potency entry with CP250, with CP252, with CP256, in the experiment with CP260, in the experiment on CP262 and in the experiment with CP265 was “inactive” each time. In addition, the Potency result in the experiment with CP269, in the experiment with CP286, with CP291, in the experiment on CP297 and with CP305 was “inactive” each time.
On to `CCC(C)(C)c1ccc(CC(C)CN2C[C@@H](C)O[C@@H](C)C2)cc1` (stereo partly specified), for which the Potency entry with CP211, in the experiment with CP215, in the experiment on CP217, in the experiment with CP238, with CP247 and in the experiment on CP250 was “inactive” in each case. For the same compound, the Potency entry with CP252, in the experiment with CP256, with CP262, with CP265, in the experiment on CP266 and with CP268 was “inactive” each time. Moreover, the Potency result in the experiment on CP269, in the experiment with CP291, with CP297, in the experiment with CP305 and in the experiment with CP315 was “inactive” throughout.
With `CC(C)(Sc1cc(C(C)(C)C)c(O)c(C(C)(C)C)c1)Sc1cc(C(C)(C)C)c(O)c(C(C)(C)C)c1`, the Potency entry with CP211, with CP215, in the experiment with CP217, with CP238, in the experiment with CP247 and in the experiment on CP250 was “inactive” throughout. Also, the Potency result with CP252, in the experiment with CP256, in the experiment with CP265, with CP266, in the experiment with CP268 and in the experiment on CP269 was “inactive” in each case. Further, the Potency entry with CP291, in the experiment with CP297 and with CP305 was “inactive” throughout. The values for the Potency in the experiment on CP260 and in the experiment with CP286 were 3.55 µM (active) and 3.98 µM (active), respectively.
In the case of `O=S(=O)(O)CCS`, the Potency result with CP211, with CP215, in the experiment with CP217, with CP237, in the experiment on CP238 and with CP247 was “inactive” each time. For the same compound, the Potency entry in the experiment with CP250, in the experiment with CP252, in the experiment with CP256, in the experiment on CP262, in the experiment with CP265 and with CP266 was “inactive” each time. Further, the Potency entry in the experiment on CP268, with CP269, in the experiment on CP286, with CP291, in the experiment with CP297 and in the experiment with CP305 was “inactive” each time. In addition, the Potency result in the experiment on CP315 was “inactive”.
For the compound `CCn1cc(C(=O)O)c(=O)c2cc(F)c(N3CCNCC3)nc21`, the Potency entry in the experiment with CP211, in the experiment with CP215, in the experiment with CP217, with CP238, in the experiment with CP247 and with CP250 was “inactive” in each case. Besides, the Potency entry with CP262, with CP265, with CP268, in the experiment on CP286, with CP297 and with CP305 was “inactive” in each case. The Potency result with CP315 was “inactive”.
For the compound `CCc1c2c(nc3ccc(OC(=O)N4CCC(N5CCCCC5)CC4)cc13)-c1cc3c(c(=O)n1C2)COC(=O)[C@]3(O)CC`, the Potency entry with CP211, in the experiment with CP215, in the experiment with CP217, in the experiment on CP237, in the experiment on CP238 and in the experiment with CP247 was “inactive” throughout. In addition, the Potency result with CP250, in the experiment on CP252, in the experiment on CP256, in the experiment with CP260, in the experiment with CP262 and in the experiment on CP265 was “inactive” throughout. For the same compound, the Potency result with CP268, in the experiment with CP269, in the experiment on CP286, in the experiment with CP291, in the experiment with CP297 and in the experiment on CP305 was “inactive” throughout. Also, in the experiment with CP315, the Potency result was “inactive”.
Turning to `COc1cnc(NS(=O)(=O)c2ccc(N)cc2)nc1`, the Potency result in the experiment on CP211, in the experiment on CP215, in the experiment on CP217, with CP237, in the experiment on CP238 and in the experiment on CP247 was “inactive” in each case. Also, the Potency entry with CP250, in the experiment on CP252, in the experiment with CP256, in the experiment on CP260, in the experiment with CP262 and in the experiment with CP265 was “inactive” throughout. In addition, the Potency result in the experiment with CP268, in the experiment with CP269, in the experiment with CP286, with CP291, in the experiment with CP297 and in the experiment on CP305 was “inactive” in each case. In addition, in the experiment with CP315, the Potency entry was “inactive”.
In the case of `CCCc1cc(C(N)=S)ccn1`, the Potency entry in the experiment with CP211, in the experiment on CP215, in the experiment with CP217, in the experiment on CP237, with CP238 and with CP247 was “inactive” each time. Moreover, the Potency entry with CP250, with CP252, with CP256, with CP260, with CP262 and in the experiment on CP265 was “inactive” in each case. For the same compound, the Potency entry with CP266, with CP268, with CP269, with CP286, in the experiment on CP291 and in the experiment with CP305 was “inactive” throughout. Further, the Potency result in the experiment with CP315 is “inactive”.
Consider `OC(Cn1cncn1)(Cn1cncn1)c1ccc(F)cc1F`, for which the Potency result in the experiment with CP211, in the experiment with CP215, in the experiment with CP217, with CP237, in the experiment on CP238 and in the experiment on CP247 was “inactive” throughout. The Potency result in the experiment with CP250, with CP252, with CP256, in the experiment with CP260, with CP262 and in the experiment with CP265 was “inactive” each time. Moreover, the Potency entry in the experiment on CP266, in the experiment on CP268, in the experiment on CP286, in the experiment with CP291, with CP297 and in the experiment on CP305 was “inactive” each time. Further, the Potency entry in the experiment with CP315 was “inactive”.
In the case of `COc1c(N2CCNC(C)C2)c(F)cc2c(=O)c(C(=O)O)cn(C3CC3)c12` (stereo unspecified), the Potency result in the experiment with CP211, with CP215, in the experiment on CP217, in the experiment on CP237, with CP238 and in the experiment on CP247 was “inactive” throughout. For the same compound, the Potency result in the experiment with CP252, in the experiment on CP260, in the experiment on CP265, in the experiment on CP266, in the experiment with CP268 and with CP305 was “inactive” each time. Also, in the experiment with CP315, the Potency entry is “inactive”.
In the case of `CNC1CCCN(c2c(F)cc3c(=O)c(C(=O)O)cn(C4CC4)c3c2OC)C1` (stereo unspecified), the Potency result in the experiment with CP211, with CP215, in the experiment with CP217, in the experiment on CP237, in the experiment with CP238 and with CP250 was “inactive” in each case. The Potency entry in the experiment on CP252, with CP256, with CP260, in the experiment with CP262, with CP265 and in the experiment with CP268 was “inactive” each time. Moreover, the Potency result in the experiment on CP269, in the experiment with CP286, in the experiment on CP291, with CP297, in the experiment on CP305 and with CP315 was “inactive” each time.
For the compound `COc1nc(N)nc2c1ncn2[C@@H]1O[C@H](CO)[C@@H](O)[C@@H]1O`, the Potency entry with CP211, with CP215, in the experiment with CP217, with CP237, with CP238 and in the experiment on CP247 was “inactive” in each case. In addition, the Potency result with CP250, in the experiment on CP252, in the experiment with CP256, in the experiment on CP260, with CP262 and in the experiment on CP265 was “inactive” each time. In addition, the Potency entry in the experiment on CP266, with CP268, in the experiment on CP269, with CP286, in the experiment on CP305 and in the experiment with CP315 was “inactive” throughout.
Consider `O=C(O)c1cc(=O)[nH]c(=O)[nH]1`, for which the Potency result in the experiment on CP211, with CP215, with CP217, in the experiment with CP237, with CP238 and in the experiment on CP247 was “inactive” each time. In addition, the Potency result in the experiment on CP250, in the experiment with CP252, in the experiment on CP256, in the experiment on CP260, with CP262 and in the experiment with CP265 was “inactive” in each case. For the same compound, the Potency entry in the experiment on CP266, in the experiment with CP268, with CP269, in the experiment on CP286, in the experiment on CP291 and with CP297 was “inactive” throughout. Also, the Potency entry with CP305 and with CP315 was “inactive” throughout.
